Experiment [1] deals with T1, Muscle, skeletal receptor tyrosine-protein kinase (Homo sapiens) (UniProt O15146).
T1 sequence (whole entry): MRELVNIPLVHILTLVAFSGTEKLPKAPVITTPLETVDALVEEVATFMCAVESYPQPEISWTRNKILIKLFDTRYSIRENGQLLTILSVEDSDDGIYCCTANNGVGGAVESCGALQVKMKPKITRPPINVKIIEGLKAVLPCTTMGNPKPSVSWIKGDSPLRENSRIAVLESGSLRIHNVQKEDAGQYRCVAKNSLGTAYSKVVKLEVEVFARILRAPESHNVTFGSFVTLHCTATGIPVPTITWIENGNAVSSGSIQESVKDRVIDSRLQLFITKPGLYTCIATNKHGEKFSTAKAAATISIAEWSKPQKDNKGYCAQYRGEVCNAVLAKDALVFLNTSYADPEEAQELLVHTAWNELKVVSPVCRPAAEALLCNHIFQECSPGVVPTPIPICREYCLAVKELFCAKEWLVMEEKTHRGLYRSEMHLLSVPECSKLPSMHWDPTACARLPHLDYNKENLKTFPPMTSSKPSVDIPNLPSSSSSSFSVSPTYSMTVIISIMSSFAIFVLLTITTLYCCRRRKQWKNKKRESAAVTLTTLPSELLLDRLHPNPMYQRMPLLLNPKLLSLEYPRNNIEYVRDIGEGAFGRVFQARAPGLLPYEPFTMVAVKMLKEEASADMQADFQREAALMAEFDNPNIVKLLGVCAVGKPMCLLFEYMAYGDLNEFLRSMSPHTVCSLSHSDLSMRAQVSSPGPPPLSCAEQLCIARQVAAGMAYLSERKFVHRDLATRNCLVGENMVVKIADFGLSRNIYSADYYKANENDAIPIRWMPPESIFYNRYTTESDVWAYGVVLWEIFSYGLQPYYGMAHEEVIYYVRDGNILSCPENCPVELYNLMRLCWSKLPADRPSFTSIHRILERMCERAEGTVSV
The following applies: at 1 µM.

Experiment [2] concerns the target T1, Muscle, skeletal receptor tyrosine-protein kinase (Homo sapiens). The note with it: at 10 µM.
For experiment [3], the target named is T2, Serine/threonine-protein kinase Nek11 (Homo sapiens) (UniProt Q8NG66).
T2 sequence (whole entry): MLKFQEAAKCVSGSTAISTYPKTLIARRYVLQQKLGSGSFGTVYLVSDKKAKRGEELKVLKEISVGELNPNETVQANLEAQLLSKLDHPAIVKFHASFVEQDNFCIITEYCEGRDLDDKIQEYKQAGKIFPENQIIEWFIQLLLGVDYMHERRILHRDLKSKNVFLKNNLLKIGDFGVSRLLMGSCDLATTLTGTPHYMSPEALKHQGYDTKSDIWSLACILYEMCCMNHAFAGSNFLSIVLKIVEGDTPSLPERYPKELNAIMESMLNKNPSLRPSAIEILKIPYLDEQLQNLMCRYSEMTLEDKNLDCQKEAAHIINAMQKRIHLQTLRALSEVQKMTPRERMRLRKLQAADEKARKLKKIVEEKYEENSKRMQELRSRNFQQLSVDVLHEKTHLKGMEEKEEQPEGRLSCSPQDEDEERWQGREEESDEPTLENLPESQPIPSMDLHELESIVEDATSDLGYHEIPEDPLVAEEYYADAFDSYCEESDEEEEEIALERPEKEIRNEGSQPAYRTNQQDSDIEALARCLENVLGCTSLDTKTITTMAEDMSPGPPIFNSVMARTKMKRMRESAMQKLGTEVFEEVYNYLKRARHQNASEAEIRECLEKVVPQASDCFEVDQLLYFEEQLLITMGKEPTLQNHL
The note with it: at 1 µM.

The target of experiment [4] is T2, Serine/threonine-protein kinase Nek11 (Homo sapiens). The note with it: at 10 µM.
The target of experiment [5] is T3, Serine/threonine-protein kinase Nek2 (Homo sapiens) (UniProt P51955).
T3 sequence (whole entry): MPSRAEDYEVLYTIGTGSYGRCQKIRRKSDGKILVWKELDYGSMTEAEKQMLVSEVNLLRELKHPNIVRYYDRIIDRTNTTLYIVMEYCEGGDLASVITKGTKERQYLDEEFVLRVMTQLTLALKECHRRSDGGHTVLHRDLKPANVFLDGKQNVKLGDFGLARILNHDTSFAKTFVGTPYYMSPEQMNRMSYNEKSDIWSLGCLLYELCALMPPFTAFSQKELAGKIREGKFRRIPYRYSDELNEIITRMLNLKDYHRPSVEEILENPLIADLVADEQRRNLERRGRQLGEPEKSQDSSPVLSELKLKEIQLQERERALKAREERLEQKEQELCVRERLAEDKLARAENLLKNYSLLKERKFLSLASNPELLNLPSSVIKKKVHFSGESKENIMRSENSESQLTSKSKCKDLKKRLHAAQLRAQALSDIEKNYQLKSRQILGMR
The following applies: at 1 µM.

Experiment [6] has as its target T3, Serine/threonine-protein kinase Nek2 (Homo sapiens). The note with it: at 10 µM.
For experiment [7], the target named is T4, Serine/threonine-protein kinase Nek3 (Homo sapiens) (UniProt P51956).
T4 sequence (whole entry): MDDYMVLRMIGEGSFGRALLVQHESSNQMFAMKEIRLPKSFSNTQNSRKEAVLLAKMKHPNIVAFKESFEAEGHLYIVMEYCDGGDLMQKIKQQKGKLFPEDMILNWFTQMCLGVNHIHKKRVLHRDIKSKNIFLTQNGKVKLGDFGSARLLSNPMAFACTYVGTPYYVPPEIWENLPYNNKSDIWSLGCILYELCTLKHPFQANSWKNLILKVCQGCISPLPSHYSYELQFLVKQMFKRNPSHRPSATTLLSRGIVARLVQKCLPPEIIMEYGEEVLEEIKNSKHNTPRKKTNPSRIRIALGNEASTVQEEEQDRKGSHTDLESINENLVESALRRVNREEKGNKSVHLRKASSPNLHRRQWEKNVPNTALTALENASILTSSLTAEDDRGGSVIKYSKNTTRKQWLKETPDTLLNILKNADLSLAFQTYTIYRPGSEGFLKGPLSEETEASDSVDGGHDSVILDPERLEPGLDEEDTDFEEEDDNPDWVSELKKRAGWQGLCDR
The note with it: at 1 µM.

The target of experiment [8] is T4, Serine/threonine-protein kinase Nek3 (Homo sapiens). The note with it: at 10 µM.
Experiment [9] addresses Serine/threonine-protein kinase tousled-like 2 (Homo sapiens) (UniProt Q86UE8). The following applies: at 1 µM.
Experiment [10] has the same target. The following applies: at 10 µM.
Experiment [11] has as its target T5, Testis-specific serine/threonine-protein kinase 1 (Homo sapiens) (UniProt Q9BXA7).
T5 sequence (whole entry): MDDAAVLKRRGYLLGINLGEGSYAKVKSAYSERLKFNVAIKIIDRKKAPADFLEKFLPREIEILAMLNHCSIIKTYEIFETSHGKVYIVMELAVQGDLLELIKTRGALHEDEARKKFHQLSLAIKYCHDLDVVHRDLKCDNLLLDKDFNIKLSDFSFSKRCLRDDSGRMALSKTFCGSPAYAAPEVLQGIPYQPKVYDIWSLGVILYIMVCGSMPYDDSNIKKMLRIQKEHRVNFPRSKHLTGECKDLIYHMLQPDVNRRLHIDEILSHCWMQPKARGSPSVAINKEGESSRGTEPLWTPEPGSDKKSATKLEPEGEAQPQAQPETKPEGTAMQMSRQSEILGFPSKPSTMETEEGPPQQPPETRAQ
The note with it: at 1 µM.

Experiment [12] concerns the target T5, Testis-specific serine/threonine-protein kinase 1 (Homo sapiens). The following applies: at 10 µM.
Experiment [13] has as its target T6, Testis-specific serine/threonine-protein kinase 2 (Homo sapiens) (UniProt Q96PF2).
T6 sequence (whole entry): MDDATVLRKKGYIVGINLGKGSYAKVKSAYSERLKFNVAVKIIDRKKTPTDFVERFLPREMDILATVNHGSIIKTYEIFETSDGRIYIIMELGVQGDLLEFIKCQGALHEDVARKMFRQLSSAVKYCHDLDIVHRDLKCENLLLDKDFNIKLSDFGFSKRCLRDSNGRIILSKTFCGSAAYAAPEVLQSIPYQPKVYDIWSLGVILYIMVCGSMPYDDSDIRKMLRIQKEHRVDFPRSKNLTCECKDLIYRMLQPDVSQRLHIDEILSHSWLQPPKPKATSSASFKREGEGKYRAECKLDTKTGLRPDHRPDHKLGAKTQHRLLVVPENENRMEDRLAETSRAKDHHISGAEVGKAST
The following applies: at 10 µM.

For experiment [14], the target named is T7, Tyrosine-protein kinase Tec (Homo sapiens) (UniProt P42680).
T7 sequence (whole entry): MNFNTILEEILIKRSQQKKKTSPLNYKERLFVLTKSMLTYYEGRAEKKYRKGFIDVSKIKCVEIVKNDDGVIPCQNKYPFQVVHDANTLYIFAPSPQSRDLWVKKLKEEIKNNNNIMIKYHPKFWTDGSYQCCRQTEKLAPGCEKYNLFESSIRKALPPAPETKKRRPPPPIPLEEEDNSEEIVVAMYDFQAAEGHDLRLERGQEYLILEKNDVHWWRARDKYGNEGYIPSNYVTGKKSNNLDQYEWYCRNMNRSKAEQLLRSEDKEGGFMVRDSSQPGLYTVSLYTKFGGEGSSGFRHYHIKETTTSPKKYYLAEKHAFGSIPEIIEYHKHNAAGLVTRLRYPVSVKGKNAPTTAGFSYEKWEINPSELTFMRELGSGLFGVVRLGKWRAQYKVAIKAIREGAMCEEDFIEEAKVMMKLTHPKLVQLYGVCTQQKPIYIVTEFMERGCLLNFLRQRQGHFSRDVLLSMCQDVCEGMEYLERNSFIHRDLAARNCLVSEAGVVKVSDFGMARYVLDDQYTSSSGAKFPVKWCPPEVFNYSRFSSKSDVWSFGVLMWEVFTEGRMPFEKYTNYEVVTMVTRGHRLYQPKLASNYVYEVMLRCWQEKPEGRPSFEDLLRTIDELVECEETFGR
The note with it: at 1 µM.

Experiment [15] concerns the target T7, Tyrosine-protein kinase Tec (Homo sapiens). The note with it: at 10 µM.
The target of experiment [16] is Angiopoietin-1 receptor (Homo sapiens) (UniProt Q02763). The following applies: at 1 µM.
Chain of Angiopoietin-1 receptor (Homo sapiens) (Q02763 whole entry): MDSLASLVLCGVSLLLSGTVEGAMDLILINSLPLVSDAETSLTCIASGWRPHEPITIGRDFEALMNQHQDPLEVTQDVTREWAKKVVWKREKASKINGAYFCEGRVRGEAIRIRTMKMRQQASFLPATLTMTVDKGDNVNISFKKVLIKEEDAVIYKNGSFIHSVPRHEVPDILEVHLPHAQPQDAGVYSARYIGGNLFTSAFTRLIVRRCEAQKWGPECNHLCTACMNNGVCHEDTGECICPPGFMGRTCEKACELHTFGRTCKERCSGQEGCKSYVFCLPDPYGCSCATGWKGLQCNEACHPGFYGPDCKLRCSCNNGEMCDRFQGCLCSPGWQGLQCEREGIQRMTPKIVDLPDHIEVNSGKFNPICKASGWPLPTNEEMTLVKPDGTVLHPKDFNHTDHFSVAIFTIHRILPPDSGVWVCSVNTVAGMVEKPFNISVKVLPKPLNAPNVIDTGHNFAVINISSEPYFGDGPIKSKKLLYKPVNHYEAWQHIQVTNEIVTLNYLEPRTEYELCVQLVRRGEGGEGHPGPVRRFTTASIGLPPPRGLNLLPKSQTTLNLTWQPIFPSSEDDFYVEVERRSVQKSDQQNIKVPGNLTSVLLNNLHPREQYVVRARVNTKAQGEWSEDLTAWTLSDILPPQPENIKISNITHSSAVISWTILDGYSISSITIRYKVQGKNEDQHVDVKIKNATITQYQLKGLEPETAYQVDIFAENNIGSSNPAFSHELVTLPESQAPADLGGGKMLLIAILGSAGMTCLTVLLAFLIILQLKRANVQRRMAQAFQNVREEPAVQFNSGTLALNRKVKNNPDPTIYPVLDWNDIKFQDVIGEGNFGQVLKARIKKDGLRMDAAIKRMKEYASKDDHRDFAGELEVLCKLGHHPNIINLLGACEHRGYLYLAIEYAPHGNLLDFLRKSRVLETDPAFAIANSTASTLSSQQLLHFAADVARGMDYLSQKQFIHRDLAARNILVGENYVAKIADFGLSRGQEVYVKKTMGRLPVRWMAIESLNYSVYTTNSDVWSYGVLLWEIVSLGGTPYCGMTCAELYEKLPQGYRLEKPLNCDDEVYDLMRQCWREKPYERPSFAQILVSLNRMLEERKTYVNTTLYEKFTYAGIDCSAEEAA
For experiment [17] the target is unchanged. The note with it: at 10 µM.
The target in experiment [18] is High affinity nerve growth factor receptor (Homo sapiens) (UniProt P04629). The following applies: at 1 µM.
Chain of High affinity nerve growth factor receptor (Homo sapiens) (P04629 33-796 limits assumed): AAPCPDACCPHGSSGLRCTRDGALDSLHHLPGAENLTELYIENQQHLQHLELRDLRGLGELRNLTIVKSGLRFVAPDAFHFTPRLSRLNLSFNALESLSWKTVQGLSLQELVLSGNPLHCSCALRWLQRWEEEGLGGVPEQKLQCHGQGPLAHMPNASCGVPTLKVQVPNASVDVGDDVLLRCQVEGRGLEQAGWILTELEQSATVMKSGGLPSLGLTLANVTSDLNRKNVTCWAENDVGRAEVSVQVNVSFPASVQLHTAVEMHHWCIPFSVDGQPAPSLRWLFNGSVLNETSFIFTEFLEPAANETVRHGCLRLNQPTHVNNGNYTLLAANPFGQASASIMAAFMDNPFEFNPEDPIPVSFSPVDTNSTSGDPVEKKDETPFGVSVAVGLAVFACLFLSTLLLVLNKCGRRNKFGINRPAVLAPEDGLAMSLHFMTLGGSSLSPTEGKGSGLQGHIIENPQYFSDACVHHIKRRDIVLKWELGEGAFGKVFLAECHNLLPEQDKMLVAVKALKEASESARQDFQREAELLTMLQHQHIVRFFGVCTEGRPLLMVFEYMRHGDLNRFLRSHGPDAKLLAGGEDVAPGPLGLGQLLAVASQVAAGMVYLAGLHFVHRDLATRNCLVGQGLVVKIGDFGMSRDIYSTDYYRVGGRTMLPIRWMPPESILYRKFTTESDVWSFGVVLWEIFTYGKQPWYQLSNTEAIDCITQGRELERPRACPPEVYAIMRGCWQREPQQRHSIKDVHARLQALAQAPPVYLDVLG
For experiment [19] the target is unchanged. The following applies: at 10 µM.
Experiment [20] has as its target BDNF/NT-3 growth factors receptor (Homo sapiens) (UniProt Q16620). The note with it: at 1 µM.

Chain of Serine/threonine-protein kinase tousled-like 2 (Homo sapiens) (Q86UE8 whole entry, looked up): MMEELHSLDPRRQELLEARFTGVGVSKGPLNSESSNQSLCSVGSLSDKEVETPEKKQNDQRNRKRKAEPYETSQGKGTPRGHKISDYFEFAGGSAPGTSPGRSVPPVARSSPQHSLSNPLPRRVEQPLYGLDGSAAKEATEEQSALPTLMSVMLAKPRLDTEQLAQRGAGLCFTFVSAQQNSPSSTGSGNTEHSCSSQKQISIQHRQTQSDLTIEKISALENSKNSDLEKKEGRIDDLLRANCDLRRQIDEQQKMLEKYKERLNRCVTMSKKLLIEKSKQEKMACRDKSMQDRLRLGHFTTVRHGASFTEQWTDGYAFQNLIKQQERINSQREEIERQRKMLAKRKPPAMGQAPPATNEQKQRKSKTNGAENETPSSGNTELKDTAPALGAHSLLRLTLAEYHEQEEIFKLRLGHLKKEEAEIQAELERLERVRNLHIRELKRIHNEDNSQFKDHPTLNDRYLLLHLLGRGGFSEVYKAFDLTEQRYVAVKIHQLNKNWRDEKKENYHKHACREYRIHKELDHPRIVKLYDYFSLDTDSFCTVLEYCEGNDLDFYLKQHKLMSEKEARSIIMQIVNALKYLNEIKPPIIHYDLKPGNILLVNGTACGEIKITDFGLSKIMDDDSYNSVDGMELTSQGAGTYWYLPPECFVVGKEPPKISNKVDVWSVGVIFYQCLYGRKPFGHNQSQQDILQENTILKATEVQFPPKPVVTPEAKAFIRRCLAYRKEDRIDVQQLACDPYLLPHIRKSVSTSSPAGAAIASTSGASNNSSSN
Chain of BDNF/NT-3 growth factors receptor (Homo sapiens) (Q16620 32-822 limits assumed): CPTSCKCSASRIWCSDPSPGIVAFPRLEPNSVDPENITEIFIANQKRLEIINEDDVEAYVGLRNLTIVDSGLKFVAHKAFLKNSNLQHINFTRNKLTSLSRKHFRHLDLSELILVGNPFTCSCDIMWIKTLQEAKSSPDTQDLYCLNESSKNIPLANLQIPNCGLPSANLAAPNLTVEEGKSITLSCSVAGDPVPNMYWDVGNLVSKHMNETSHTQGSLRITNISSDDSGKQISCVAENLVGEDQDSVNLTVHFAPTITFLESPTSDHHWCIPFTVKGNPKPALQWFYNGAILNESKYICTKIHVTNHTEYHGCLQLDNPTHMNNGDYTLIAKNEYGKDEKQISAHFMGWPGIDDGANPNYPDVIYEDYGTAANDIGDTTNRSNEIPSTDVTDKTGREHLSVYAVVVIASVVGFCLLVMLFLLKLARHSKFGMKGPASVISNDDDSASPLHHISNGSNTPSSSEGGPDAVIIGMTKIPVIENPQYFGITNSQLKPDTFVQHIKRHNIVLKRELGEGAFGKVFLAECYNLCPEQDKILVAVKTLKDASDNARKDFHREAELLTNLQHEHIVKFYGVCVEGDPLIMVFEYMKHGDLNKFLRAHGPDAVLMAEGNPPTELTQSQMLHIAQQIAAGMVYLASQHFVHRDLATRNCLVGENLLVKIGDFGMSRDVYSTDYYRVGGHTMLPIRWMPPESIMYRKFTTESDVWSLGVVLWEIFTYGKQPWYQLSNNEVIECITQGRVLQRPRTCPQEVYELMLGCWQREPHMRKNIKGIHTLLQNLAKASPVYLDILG

For `Cn1cc(/C=C2\C(=O)Nc3ccc(S(N)(=O)=O)cc32)c2ccccc21`, the residual activity in experiment [1] was 69%; in experiment [2], 28%; in experiment [3], 83%; in experiment [4], 90%; in experiment [5] it was 79%; in experiment [6], 26%. Besides, the residual activity in experiment [7] turned out to be 72%; in experiment [8], 19%; in experiment [9], 87%; in experiment [10], 43%; in experiment [11], 19%; in [12], 14%. The residual activity in [13] amounted to 72%; in experiment [14], 52%; in experiment [15] it was 6%; in experiment [16], 86%; in experiment [17] it was 73%; in experiment [18], 1%. The residual activity in experiment [19] came to 1%; in experiment [20], 23%.
Take `CCN(CC)C(=O)c1ccc(Nc2nc(OCC3CCCCC3)c3nc[nH]c3n2)cc1`: the residual activity stood at 32% in experiment [1]; 4% in [2]; 67% in experiment [3]; 41% in [4]; 68% in experiment [5]; 11% in [6]. The residual activity stood at 47% in [7]; 18% in [8]; 14% in experiment [11]; 2% in experiment [12]; 14% in [13]; 24% in experiment [14]. The residual activity in experiment [15] was found to be 2%; in [17], 8%; in [18], 8%; in [19], 0%; in experiment [20] it was 36%.
For the molecule `c1ccc(-c2n[nH]c3c2oc2ccccc23)cc1`, the residual activity in experiment [1] was 14%; in experiment [2], 0%; in experiment [5], 91%; in [6] it was 99%; in [9], 98%; in [10], 86%. The residual activity came to 82% in experiment [12]; 96% in [13]; 76% in experiment [15]; 83% in experiment [16]; 58% in experiment [17]; 32% in [18]. Moreover, the residual activity turned out to be 2% in experiment [19] and 45% in experiment [20].
As for `CCN(CC)CCCCN1c2ccccc2Oc2ccc(Cl)cc21`, the residual activity came out at 129% in [1]; 97% in experiment [2]; 80% in experiment [3]; 113% in experiment [4]; 85% in experiment [5]; 112% in experiment [6]. In addition, the residual activity turned out to be 110% in experiment [7]; 111% in experiment [8]; 111% in experiment [9]; 91% in experiment [10]; 105% in [11]; 102% in [12]. Further, the residual activity was found to be 98% in [13]; 92% in experiment [14]; 78% in experiment [15]; 105% in experiment [16]; 71% in experiment [17]; 90% in experiment [18]. Moreover, the results for the residual activity in [19] and in [20] were 101% and 107%, respectively.

In general, residual activity refers to the signal under treatment as a percentage of the control signal.

The values above are taken from ChEMBL document CHEMBL2218924, “A broad activity screen in support of a chemogenomic map for kinase signalling research and drug discovery” (Biochem J, 2013).
